Data: PubChem BioAssay (Tox21)
Records with an inconclusive call do not appear. Activity calls are given as the source filed them. Unless noted, calls come from the whole dose curve.

Columns and labels:
[1] = Nuclear factor erythroid 2-related factor 2/antioxidant responsive element (Nrf2/ARE) small molecule agonists: qHTS cell viability counter screen in human keratinocytes (AID 1919968; active = well fitted curve in the direction sought with a large enough effect in the repeat runs; an effect the other way counts as inactive or inconclusive; note: nearly all actives have a fitted effect of over 55% in size)
In short: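 KeratinoSens HaCaT cells, 1,500/well, preincubated 5 h, then exposed to compounds in DMSO for 23 h at 37 C/5% CO2. Viability read as CellTiter-Fluor fluorescence after 1 h, in the same wells as the ARE-luciferase read.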

[2] = Nuclear factor erythroid 2-related factor 2/antioxidant responsive element (Nrf2/ARE) small molecule agonists: luciferase reporter gene qHTS assay in human keratinocytes (AID 1919969); note: nearly all actives have a fitted effect of over 35% in size
[3] = target: Gonadotropin-releasing hormone receptor (Homo sapiens) (UniProt P30968); experiment: Human gonadotropin-releasing hormone receptor (GnRHR) small molecule agonists, calcium flux assay in GnRHR-HEK293 cells (AID 1920063); note: nearly all actives have a fitted effect of over 35% in size
Chain of Gonadotropin-releasing hormone receptor (Homo sapiens) (P30968 whole entry, looked up): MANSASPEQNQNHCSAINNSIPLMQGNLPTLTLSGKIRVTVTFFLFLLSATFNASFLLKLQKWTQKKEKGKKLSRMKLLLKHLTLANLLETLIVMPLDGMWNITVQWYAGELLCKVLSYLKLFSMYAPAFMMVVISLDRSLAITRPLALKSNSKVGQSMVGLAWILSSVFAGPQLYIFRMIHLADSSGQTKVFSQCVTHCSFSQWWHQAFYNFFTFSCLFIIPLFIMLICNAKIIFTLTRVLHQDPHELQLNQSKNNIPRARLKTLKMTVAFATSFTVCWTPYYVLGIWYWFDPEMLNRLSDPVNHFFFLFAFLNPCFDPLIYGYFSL
In short: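 HEK293 cells stably expressing human GnRHR were dye-loaded for 1 h at 37 C. Compound was added in agonist mode and fluorescence (Ex/Em 480/540) recorded kinetically for 3 min. Fifteen concentrations, triplicates.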

[4] = target: KiSS-1 receptor (Homo sapiens) (UniProt Q969F8); experiment: Human kisspeptin (KISS1R) small molecule agonists, calcium flux assay in KISS1R-HEK293 cells (AID 1920064; active = well fitted curve in the direction sought with a large enough effect in the repeat runs; an effect the other way counts as inactive or inconclusive)
Chain of KiSS-1 receptor (Homo sapiens) (Q969F8 whole entry, looked up): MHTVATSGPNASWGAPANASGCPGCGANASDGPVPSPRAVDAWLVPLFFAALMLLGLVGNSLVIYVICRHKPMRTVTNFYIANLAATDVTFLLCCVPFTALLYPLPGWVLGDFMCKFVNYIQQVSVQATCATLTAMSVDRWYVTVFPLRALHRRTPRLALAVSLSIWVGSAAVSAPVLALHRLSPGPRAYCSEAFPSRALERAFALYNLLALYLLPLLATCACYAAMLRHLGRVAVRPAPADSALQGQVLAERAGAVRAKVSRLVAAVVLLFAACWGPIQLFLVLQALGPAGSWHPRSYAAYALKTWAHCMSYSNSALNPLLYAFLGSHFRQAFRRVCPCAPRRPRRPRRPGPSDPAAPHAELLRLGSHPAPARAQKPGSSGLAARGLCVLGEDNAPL
In short: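 HEK293 cells stably expressing human KISS1R were loaded with calcium dye for 1 h at 37 C, then given compound; fluorescence (Ex/Em 480/540) was read kinetically for 3 min. Fifteen concentrations, triplicate.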

[5] = p53 small molecule agonists, cell-based qHTS assay with human liver microsomes: qHTS cell viability counter screen (AID 1963579); note: nearly all actives have a fitted effect of over 45% in size
In short: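 Metabolic activation used human liver microsomes and NADPH, both 0.5 mg/mL final, over 16 hours at 37 C on p53RE-bla cells (4,000/well). Cytotoxicity measured by CellTiter-Glo luminescence, 30 min at room temperature.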

[6] = p53 small molecule agonists, cell-based qHTS assay with rat liver microsomes: qHTS cell viability counter screen (AID 1963580); note: nearly all actives have a fitted effect of over 45% in size
In short: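 Viability is assessed in parallel with the p53 reporter read: HCT-116 p53RE-bla cells receive compounds plus rat microsomes and NADPH (0.5 mg/mL final apiece), incubate 16 h at 37 C, and then CellTiter-Glo luminescence is recorded.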

[7] = p53 small molecule agonists, cell-based qHTS assay: qHTS cell viability counter screen (AID 1963581); note: nearly all actives have a fitted effect of over 45% in size
In short: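 p53RE-bla HCT-116 cells, compounds added 5 h after plating and incubated 16 h at 37 C. Cytotoxicity measured in the same wells as intracellular ATP by CellTiter-Glo luminescence after 30 min at room temperature.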

[8] = target: 5-hydroxytryptamine receptor 2A (Homo sapiens) (UniProt P28223); experiment: 5-hydroxytryptamine receptor 2A (HTR2A) small molecule antagonists, cell-based qHTS assay (AID 1963586); note: nearly all actives have a fitted effect of over 45% in size
Chain of 5-hydroxytryptamine receptor 2A (Homo sapiens) (P28223 whole entry, looked up): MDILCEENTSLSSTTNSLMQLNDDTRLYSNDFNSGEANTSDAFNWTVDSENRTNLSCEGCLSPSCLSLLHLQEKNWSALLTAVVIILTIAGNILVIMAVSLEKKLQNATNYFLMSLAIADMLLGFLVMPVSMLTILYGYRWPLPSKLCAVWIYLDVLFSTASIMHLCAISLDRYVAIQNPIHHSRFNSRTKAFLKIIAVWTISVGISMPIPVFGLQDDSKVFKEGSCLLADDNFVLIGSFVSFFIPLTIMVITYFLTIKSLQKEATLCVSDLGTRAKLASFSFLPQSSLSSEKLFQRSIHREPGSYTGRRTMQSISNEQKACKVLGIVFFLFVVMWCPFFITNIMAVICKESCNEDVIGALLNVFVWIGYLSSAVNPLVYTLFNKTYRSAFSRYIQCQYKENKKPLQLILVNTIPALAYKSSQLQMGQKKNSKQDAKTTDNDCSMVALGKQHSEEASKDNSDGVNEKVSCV
In short: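 Antagonist-mode intracellular calcium assay: DOI (4 nM) added after 5 min compound pre-incubation at room temperature to dye-loaded HTR2A-CHO cells. Fluorescence followed for 3 min, sampled every second.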

[9] = target: 5-hydroxytryptamine receptor 2A (Homo sapiens) (UniProt P28223); experiment: 5-hydroxytryptamine receptor 2A (HTR2A) small molecule agonists, cell-based qHTS assay (AID 1963587); note: nearly all actives have a fitted effect of over 30% in size
In short: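 CHO cells stably expressing human HTR2A, plated 18 h, loaded with calcium dye 1 h at 37 C. Agonist mode: compounds added and intracellular calcium fluorescence recorded kinetically for 2 min at 1 sec intervals.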

[10] = target: Muscarinic acetylcholine receptor M1 (Homo sapiens) (UniProt P11229); experiment: Cholinergic receptor muscarinic 1 (CHRM1) small molecule antagonists, cell-based qHTS assay (AID 1963588); note: nearly all actives have a fitted effect of over 40% in size
Chain of Muscarinic acetylcholine receptor M1 (Homo sapiens) (P11229 whole entry, looked up): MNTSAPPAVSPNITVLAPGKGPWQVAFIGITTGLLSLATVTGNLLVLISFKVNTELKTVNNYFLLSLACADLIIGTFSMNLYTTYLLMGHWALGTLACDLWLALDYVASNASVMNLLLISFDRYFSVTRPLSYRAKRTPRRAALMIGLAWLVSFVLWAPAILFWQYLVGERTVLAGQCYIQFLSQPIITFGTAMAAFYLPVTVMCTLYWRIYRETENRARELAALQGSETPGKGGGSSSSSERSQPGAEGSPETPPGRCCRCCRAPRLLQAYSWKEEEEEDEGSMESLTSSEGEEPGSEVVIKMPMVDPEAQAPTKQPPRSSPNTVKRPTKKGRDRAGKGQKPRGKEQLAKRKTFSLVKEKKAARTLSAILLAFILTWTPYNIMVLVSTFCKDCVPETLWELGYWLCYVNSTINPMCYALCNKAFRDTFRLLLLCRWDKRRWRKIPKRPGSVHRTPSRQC
In short: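 CHRM1-CHO calcium-flux assay, antagonist mode. Cells were seeded 18 h, dye-loaded 1 h at 37 C and given compound for 5 min at RT, then acetylcholine was added at 50nM. FDSS fluorescence was read 3 min; 15 concentrations, three runs.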

[11] = target: Muscarinic acetylcholine receptor M1 (Homo sapiens) (UniProt P11229); experiment: Cholinergic receptor muscarinic 1 (CHRM1) small molecule agonists, cell-based qHTS assay (AID 1963589); note: nearly all actives have a fitted effect of over 35% in size; note: potency is the fitted concentration of half-maximal effect
In short: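 CHO cells stably expressing human CHRM1 were loaded with calcium dye for 1 h at 37 C, then compound was added in agonist mode. Intracellular calcium fluorescence was followed kinetically at 1 s intervals. Fifteen concentrations were tested in three independent runs.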

[12] = cAMP Responsive Elements (CRE) small molecule antagonists, cell-based qHTS assay (AID 1963591; active = well fitted inhibition curve with a large enough effect in the signal ratio in the repeat runs, not every such curve was filed as active; the % refers to the signal ratio)
In short: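 CRE-bla HEK293T cells plated 18 h, then given compound plus NKH477 at 0.25 uM final for 3 h at 37C. Beta-lactamase reporter read with LiveBLAzer B/G FRET substrate after 2 h at room temperature.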

[13] = target: Beta-2 adrenergic receptor (Homo sapiens) (UniProt P07550); experiment: Adrenergic beta2 receptor (ADRB2) small molecule antagonists, cell-based qHTS assay (AID 1963592); note: series mostly up to about 92 µM; nearly all actives have a fitted effect of over 50% in size
Chain of Beta-2 adrenergic receptor (Homo sapiens) (P07550 whole entry, looked up): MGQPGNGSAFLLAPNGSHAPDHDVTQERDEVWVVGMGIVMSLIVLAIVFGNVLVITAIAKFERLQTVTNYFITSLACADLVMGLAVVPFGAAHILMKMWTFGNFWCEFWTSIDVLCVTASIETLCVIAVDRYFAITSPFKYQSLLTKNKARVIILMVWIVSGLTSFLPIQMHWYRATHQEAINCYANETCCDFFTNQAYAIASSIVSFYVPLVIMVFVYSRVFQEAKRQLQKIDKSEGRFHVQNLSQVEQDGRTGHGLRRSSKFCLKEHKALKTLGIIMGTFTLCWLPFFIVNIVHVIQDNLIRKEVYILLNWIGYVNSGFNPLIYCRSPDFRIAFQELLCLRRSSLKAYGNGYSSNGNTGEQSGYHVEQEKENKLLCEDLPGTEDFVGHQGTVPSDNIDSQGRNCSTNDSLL
In short: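 Cells (CHO, stable ADRB2 overexpression) incubated 18-20hr at 37C; compounds added from DMSO; agonist mix (1nM isoproterenol, 100uM IBMX, 25uM Ro-20-1724) added; 0.5hr RT; d2-cAMP and anti-cAMP-cryptate added; 1hr RT; 665/615 nm read.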

[14] = target: Beta-2 adrenergic receptor (Homo sapiens) (UniProt P07550); experiment: Adrenergic beta2 receptor (ADRB2) small molecule agonists, cell-based qHTS assay (AID 1963593);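 note: CHO cells stably overexpressing human ADRB2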
In short: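 CHO cells stably over-expressing ADRB2 were plated overnight at 37C, then dosed with compounds plus a stimulation mix containing 100uM IBMX and 25uM Ro-20-1724 for 0.5hr at room temperature. cAMP was measured by HTRF competition, 1hr.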

[15] = target: D(2) dopamine receptor (Homo sapiens) (UniProt P14416); experiment: Dopamine D2 receptor (DRD2) small molecule agonists, cell-based qHTS assay (AID 1963594); note: nearly all actives have a fitted effect of over 35% in size
Chain of D(2) dopamine receptor (Homo sapiens) (P14416 whole entry, looked up): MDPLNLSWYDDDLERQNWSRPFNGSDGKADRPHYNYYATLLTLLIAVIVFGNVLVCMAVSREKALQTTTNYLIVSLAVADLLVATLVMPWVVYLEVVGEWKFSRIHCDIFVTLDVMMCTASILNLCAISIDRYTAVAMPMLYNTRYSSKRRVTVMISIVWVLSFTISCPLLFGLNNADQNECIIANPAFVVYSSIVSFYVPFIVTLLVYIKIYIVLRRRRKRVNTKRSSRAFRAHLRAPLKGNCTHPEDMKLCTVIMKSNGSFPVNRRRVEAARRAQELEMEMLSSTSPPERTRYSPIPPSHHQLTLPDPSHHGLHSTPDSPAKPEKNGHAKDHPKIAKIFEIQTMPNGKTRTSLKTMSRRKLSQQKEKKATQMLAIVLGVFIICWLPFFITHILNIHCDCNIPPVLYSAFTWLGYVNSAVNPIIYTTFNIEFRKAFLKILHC
In short: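 HEK293 cells stably expressing human DRD2, pre-treated with PDE inhibitor Ro20-1724 (0.1 mM final) and compound 10 min at room temperature, then stimulated with NKH477 (200nM […]) for 30 min. cAMP read by HTRF (665/620 nm).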

[16] = target: D(2) dopamine receptor (Homo sapiens) (UniProt P14416); experiment: Dopamine D2 receptor (DRD2) small molecule antagonists, cell-based qHTS assay (AID 1963595; active = well fitted inhibition curve with a large enough effect in the signal ratio in the repeat runs, with a control signal flat; the % refers to the signal ratio)
In short: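 Human DRD2 antagonist qHTS measuring cAMP by HTRF. The cells are exposed to compound for 10 min, then to NKH477 (200 nM) and quinpirole (12 nM) for 30 min at RT, with Ro20-1724 (0.1 mM) present throughout.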

[17] = p53 small molecule agonists, cell-based qHTS assay with rat liver microsomes (AID 1963578)
In short: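 Metabolic activation by rat liver microsomes and NADPH, each 0.5 mg/mL final, added right after compounds to p53RE-bla reporter cells (4,000/well, plated 5 h earlier). 16 h at 37 C, then LiveBLAzer substrate for 2 h at room temperature in the dark; fluorescence read-out.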

[18] = p53 small molecule agonists, cell-based qHTS assay (AID 1963582; active = well fitted activation curve with a large enough effect in the signal ratio in the repeat runs, not every such curve was filed as active; the % refers to the signal ratio)
In short: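 p53RE-bla reporter cells, compounds added in DMSO after 5 h plating, incubated 16 h at 37 C. Beta-lactamase read via 2 h room-temperature LiveBLAzer B/G FRET substrate, fluorescence intensity.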

[19] = cAMP Responsive Elements (CRE) small molecule agonists, cell-based qHTS assay (AID 1963590); note: potency is the fitted concentration of half-maximal effect
In short: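 CRE-bla HEK 293T cells, 2,000/well in DMEM with 10% dialyzed FBS and 25 mM HEPES, pre-incubated 18 h at 37 C, then exposed to compound 3 h at 37 C. Beta-lactamase reporter read with LiveBLAzer B/G FRET substrate after 2 h at room temperature.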

[20] = G protein-coupled receptor (GPCR) small molecule agonists, calcium flux assay: HEK293 wild type cell line counter screen (AID 1920065)
In short: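 Wild-type HEK293 cells plated 18 h, loaded with calcium dye 1 h at 37 C, then compounds added in agonist mode (ATP as positive control). Kinetic fluorescence Ex/Em 480/540 recorded 3 min at 1 sec intervals; 15 concentrations, triplicate.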

Measured: Potency

COC(=O)CC(=O)C(C)(C)C
not listed: [17] | [18] | [19] | [20]
inactive: all other assays above

COc1cc(-c2ccc(=O)[nH]n2)ccc1OC(F)F
active: [11] 0.0038 µM | [19] 13.3 µM
not listed: [7] | [8] | [10] | [20]
inactive: all other assays above

Cc1cc(C)c(C)c(C)c1
not listed: [7] | [12] | [14] | [17] | [20]
inactive: all other assays above

Nc1nc2ccc(OC(F)(F)F)cc2s1
inactive: [1] | [2] | [3] | [4] | [17] | [6] | [7] | [19] | [12] | [13] | [16]

CCCc1ccc(OC)cc1
not listed: [14] | [17] | [18] | [20]
inactive: all other assays above

CC(C)NC[C@@H](O)COc1ccc(CC(N)=O)cc1
inactive: [1] | [2] | [3] | [4] | [20] | [18] | [19] | [12] | [15]

CC(=O)OCC(=O)[C@@]1(O)[C@H](C)C[C@H]2[C@@H]3CCC4=CC(=O)C=C[C@]4(C)[C@@]3(F)[C@@H](O)C[C@@]21C
not listed: [12] | [13] | [14] | [17] | [18] | [20]
inactive: all other assays above

NC(Cc1c[nH]c2ccccc12)C(=O)O (configuration not stated)
not listed: [8] | [13] | [14] | [17] | [18] | [20]
inactive: all other assays above

Cc1ccc(-c2ncc(Cl)cc2-c2ccc(S(C)(=O)=O)cc2)cn1
inactive: [1] | [2] | [3] | [4] | [5] | [6] | [7] | [8] | [11] | [13] | [15]
